# Assay results: ChEMBL document CHEMBL3433997, “St. Jude Leishmania screening dataset” (2016)
# Biological target: Solute carrier family 2, facilitated glucose transporter member 1 (Homo sapiens) (UniProt P11166)
# Experiment: ST_JUDE_LEISH: Cytotoxicity at 2uM final concentration against transgenic Leishmania Mexicana promastigotes LmGLUT1 that are glucose transport deficient and complemented with the human glucose transporter GLUT1. Activity is measured by DNA content using SYBR green in vitro
# Type: functional
# Chain of Solute carrier family 2, facilitated glucose transporter member 1 (Homo sapiens) (P11166 whole entry): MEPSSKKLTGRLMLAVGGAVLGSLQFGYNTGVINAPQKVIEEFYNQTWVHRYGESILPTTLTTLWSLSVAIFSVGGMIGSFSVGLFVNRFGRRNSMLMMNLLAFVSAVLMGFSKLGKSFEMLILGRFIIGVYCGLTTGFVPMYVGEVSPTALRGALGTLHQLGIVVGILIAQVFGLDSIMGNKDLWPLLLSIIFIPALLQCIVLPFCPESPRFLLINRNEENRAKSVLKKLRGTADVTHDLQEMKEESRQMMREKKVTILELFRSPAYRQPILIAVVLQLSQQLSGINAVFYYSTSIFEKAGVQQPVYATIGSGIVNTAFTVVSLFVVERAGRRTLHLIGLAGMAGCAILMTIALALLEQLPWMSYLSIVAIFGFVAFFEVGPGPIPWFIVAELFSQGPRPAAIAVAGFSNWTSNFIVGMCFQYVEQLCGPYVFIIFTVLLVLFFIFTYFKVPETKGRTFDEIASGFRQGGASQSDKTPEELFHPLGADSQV
row,SMILES,inhibition [%]
1,Cc1ccc(-n2cc(CNCCCn3ccnc3)c(-c3cccc(C)c3)n2)cc1,4.3
2,CCNS(=O)(=O)c1ccc(Oc2ccc([N+](=O)[O-])cc2)cc1,0.11
3,O=C(NCC1CCC(C(=O)NC2CCCc3ccccc32)CC1)c1ccc(O)c(-c2cccc([N+](=O)[O-])c2)c1 (stereo not given),3.94
4,O=C(/C=C/c1ccc(Cl)c(Cl)c1)NCCCCCN1CCCN(C(=O)Nc2ccc(F)c(F)c2)CC1,2.67
5,COc1ccccc1CCNc1nc(C)cc(N[C@@H](CC(C)C)C(=O)Nc2ccccc2)n1,4.84
6,N#Cc1ccnc(-c2ccc(CNC3CCN(CC4Cn5c(=O)ccc6ccc(F)c4c65)CC3)cc2)c1 (stereo not given),9.83
7,COc1cc(NC(=O)c2cccc([N+](=O)[O-])c2)cc(S(=O)(=O)c2ccc(Cl)cc2)c1,-0.46
8,CN(CCO)Cc1ccc(-c2ccc(NS(=O)(=O)c3cccc4cccnc34)cc2)cc1,75.1
9,COc1cccc(-c2csc(C(=O)NC3CCCCN(Cc4ccc(C(C)(C)C)cc4)C3)c2)c1 (stereo not given),4.84
10,COC(=O)c1cccc(CNCc2cccc(-c3cccc(-c4nc5cc(C(F)(F)F)ccc5[nH]4)c3)c2)c1,-1.41
11,CCOc1ccc2[nH]c(C)cc(=NN=Cc3ccc(Cl)cc3)c2c1,-0.27
12,Cc1cccc2nc(-c3cccc(-c4ccc(NC(=O)Cc5c[nH]cn5)cc4)c3)[nH]c12,-1.66
13,Cc1c(C2CCN(CCCCNC(=O)c3ccc(-c4ccc(C#N)cc4)cc3)CC2)c2ccccc2n1CCO,3.84
14,Clc1ccc(-c2nc3cc(-c4ccc5nc(-c6ccc(Cl)cc6)[nH]c5c4)ccc3[nH]2)cc1,11.2
15,Cc1cc(N[C@@H](CC(C)C)C(=O)NCc2cccc(F)c2)nc(NCCc2ccc(F)cc2)n1,4.5
16,COc1cccc(-c2ccc3ccnc(N)c3c2)c1,4.14
17,C=CCn1cc(C2CCN(CCCCNC(=O)c3sc(-c4ccc(C(F)(F)F)cc4)nc3CO)CC2)c2cc(OC)ccc21,1.93
18,O=C(Nc1ccc(OC2CCN(Cc3ccccc3)C2)c(Cl)c1)c1cccs1 (stereo not given),1.18
19,COc1cccc(NC(=O)NC2CCN(c3ccnc(Nc4cc(OC)c(OC)c(OC)c4)n3)C2)c1 (stereo not given),1.18
20,Cc1cccc2nc(-c3ccc(-c4ccc(NC(=O)c5cncn5C)cc4)s3)[nH]c12,11.3

row,SMILES,inhibition [%]
1,COc1cccc(COCC(O)CN(CCc2ccccn2)C(=O)c2ccccc2F)c1 (stereo not given),2.13
2,CCCN1CCC=C(c2cccc(Nc3nccc(Nc4cc(OC)ccc4C)n3)c2)C1,11.2
3,CN(C)c1ccc(-c2csc(C(=O)NCC3CCN(Cc4ccc(C(C)(C)C)cc4)C3)c2)cc1 (stereo not given),-1.07
4,CCn1c(-c2nonc2N)nc2c(-c3cccc(NC(=O)Nc4cccc(Cl)c4)c3)ncc(OCCCN)c21,4.22
5,Oc1ccc(CCNc2nc(NCc3ccccc3-c3ccc(C(F)(F)F)cc3)nc(NC3CCNCC3)n2)cc1,1.32
6,Cc1cccc2nc(-c3ccc(-c4ccc(CN5CC(C)OC(C)C5)cc4)cc3)[nH]c12 (stereo not given),4.48
7,CCN1CCC(N(Cc2ccc(-c3ccc(C(F)(F)F)cc3)cc2)C(=O)Cn2c(SCc3cccc(F)c3F)cc(=O)c3ccccc32)C1 (stereo not given),0.27
8,O=C(NCCNc1ccnc(Nc2ccc(F)cc2)n1)Nc1ccc2c(c1)OCO2,1.78
9,Cc1ccccc1C1CCN(C2CCC(NC(=O)c3ccc4c(c3)-c3nocc3C(C)O4)CC2)CC1 (stereo not given),5.85
10,N#Cc1ccc2[nH]cc(C(=O)CCCCCN(Cc3ccccc3)Cc3ccccc3)c2c1,0.31
11,O=C(/C=C/c1ccc(Cl)c(Cl)c1)NCCCCCN1CCC(NC(=O)Nc2ccc(Br)cc2)CC1,-0.66
12,N=C(N)c1nc2ccccc2s1,1.87
13,Cc1cc(N)nc2ccc(-c3cccc(CN)c3)cc12,0.78
14,O=C(Nc1cccc(-c2cccc(CN3CCCC3)c2)c1)c1ccc(Cl)cc1,1.55
15,Cn1c(Cc2ccccc2)nnc1Sc1ccc(C#N)c([N+](=O)[O-])c1,3.85
16,COc1ccc2nccc([C@@H](O)CN3CCC(NCCOc4cccc(F)c4F)CC3)c2c1,4.54
17,COc1cc(NC(=O)c2cccs2)c(OC)cc1NC(=O)Nc1cccc(Cl)c1,3.28
18,O=S(=O)(NCCN1CCCC1)c1ccc(-c2cccc(CNCCc3cccs3)c2)s1,0.02
19,O=C(CCn1cncn1)N1CCCC(c2[nH]c3ccccc3c2-c2ccncc2)C1 (stereo not given),-2.2
20,O=C(Nc1ccccc1F)NC1CCN(c2ccnc(Nc3ccc(F)cc3)n2)CC1,2.94
